Measurements taken from article PMC4336329 (PLoS ONE, 2015).
Out of some 310,000 compounds screened, about 14,000 (4.5%) showed an effect of 50% or more. Effects have a minus sign here. The list comes from a sample in which strong results are over-represented; it also holds similar structures and randomly drawn compounds.

The molecules below were run against human ether-à-go-go-related gene (hERG) potassium channel (human, UniProt Q12809) (assay: primary screen, population patch clamp on CHO cells stably expressing hERG; higher = less effect of the substance).
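Note: peak tail current of the secondary pulse compared with the same well before compound.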

human ether-à-go-go-related gene (hERG) potassium channel, sequence (Q12809 whole entry, looked up): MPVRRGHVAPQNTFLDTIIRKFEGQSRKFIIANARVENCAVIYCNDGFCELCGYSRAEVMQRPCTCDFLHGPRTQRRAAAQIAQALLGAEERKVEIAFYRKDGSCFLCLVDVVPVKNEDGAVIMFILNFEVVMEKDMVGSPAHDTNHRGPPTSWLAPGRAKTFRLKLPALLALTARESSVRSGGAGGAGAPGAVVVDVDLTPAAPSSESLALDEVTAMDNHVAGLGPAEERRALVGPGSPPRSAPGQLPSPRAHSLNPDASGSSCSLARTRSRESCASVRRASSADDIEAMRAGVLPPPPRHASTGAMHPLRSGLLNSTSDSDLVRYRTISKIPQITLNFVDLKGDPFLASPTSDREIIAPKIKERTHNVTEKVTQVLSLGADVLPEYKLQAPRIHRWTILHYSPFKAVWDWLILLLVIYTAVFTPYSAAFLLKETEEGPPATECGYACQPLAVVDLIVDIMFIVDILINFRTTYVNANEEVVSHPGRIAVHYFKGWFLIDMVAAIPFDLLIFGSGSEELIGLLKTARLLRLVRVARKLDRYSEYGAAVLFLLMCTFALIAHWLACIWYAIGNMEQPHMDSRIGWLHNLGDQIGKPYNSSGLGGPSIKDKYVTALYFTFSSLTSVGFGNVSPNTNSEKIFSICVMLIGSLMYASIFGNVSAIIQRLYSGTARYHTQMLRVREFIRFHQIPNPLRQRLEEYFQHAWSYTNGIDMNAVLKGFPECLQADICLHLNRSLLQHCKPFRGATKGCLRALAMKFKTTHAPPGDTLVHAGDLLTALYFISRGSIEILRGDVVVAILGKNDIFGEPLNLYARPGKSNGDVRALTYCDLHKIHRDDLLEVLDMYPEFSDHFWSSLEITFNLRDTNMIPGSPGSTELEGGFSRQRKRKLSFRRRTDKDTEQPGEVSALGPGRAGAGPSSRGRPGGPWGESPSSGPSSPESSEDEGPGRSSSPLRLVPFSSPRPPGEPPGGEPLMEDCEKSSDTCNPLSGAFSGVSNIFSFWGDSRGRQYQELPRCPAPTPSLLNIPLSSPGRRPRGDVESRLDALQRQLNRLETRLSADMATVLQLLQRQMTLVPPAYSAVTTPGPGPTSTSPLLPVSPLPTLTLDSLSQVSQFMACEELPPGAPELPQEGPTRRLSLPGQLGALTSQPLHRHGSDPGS

Q: For `O=C1c2cccc3cc([N+](=O)[O-])cc(c23)C(=O)N1CC1CCCO1` (stereo not drawn), which “hERG current change (%, negative = inhibition) at 10uM” value is on record?
A: The value was -8.56%.

Q: Which “hERG current change (%, negative = inhibition) at 10uM” value does the source give for `Cc1ccc(C)c(S(=O)(=O)N2CCN(C(=O)c3ccc(-n4cncn4)c([N+](=O)[O-])c3)CC2)c1` here?
A: Its value is -72.1%.

Q: For `CCOC(=O)C1(CCc2ccccc2)CCN(C(=O)C2CCOCC2)CC1`, which “hERG current change (%, negative = inhibition) at 10uM” value is on record?
A: Its value is -53.1%.

Q: With `O=C(CSc1nc2ccccc2c(=O)n1CC1CCCO1)Nc1ccccc1` (stereo not drawn) as the molecule, how does the “hERG current change (%, negative = inhibition) at 10uM” value read?
A: Its value is -14.1%.

Q: Which “hERG current change (%, negative = inhibition) at 10uM” value does the source give for `Cc1sc2nc(SCC(=O)NCc3ccco3)n(Cc3ccccc3)c(=O)c2c1C` here?
A: Its value is -3.84%.

Q: `O=C(c1ccc(F)cc1)C1CCN(C(=S)Nc2ccc(F)cc2)CC1` was tested. Which “hERG current change (%, negative = inhibition) at 10uM” value did it give?
A: Its value is -57.2%.

Q: `CC(C)N(Cc1nccn1C)C(=O)c1cc(COc2ccc3ncccc3c2)on1` was tested. Which “hERG current change (%, negative = inhibition) at 10uM” value did it give?
A: Its value is 9.33%.

Q: How did the “hERG current change (%, negative = inhibition) at 10uM” value turn out when `Cc1cccn2c(CN3CCCC(c4ccccc4)C3)c(C(=O)N3CCOCC3)nc12` (stereo not drawn) was run?
A: Its value is -68.7%.

Q: `O=C1CC(N2CCN(C3CC(=O)N(CCc4ccccc4)C3=O)CC2)C(=O)N1CCc1ccccc1` (stereo not drawn) was tested. Which “hERG current change (%, negative = inhibition) at 10uM” value did it give?
A: The value was -6.78%.

Q: With `CCN(CC)C(=O)C1CCCN(Cc2ccc3ccccc3c2)C1` (stereo not drawn) as the molecule, how does the “hERG current change (%, negative = inhibition) at 10uM” value read?
A: Its value is -19%.

Q: Which “hERG current change (%, negative = inhibition) at 10uM” value does the source give for `COc1ccc(-c2csc(N(CCCN(C)C)C(=O)c3ccccc3F)n2)cc1.Cl` here?
A: The value was -35.3%.

Q: Which “hERG current change (%, negative = inhibition) at 10uM” value does the source give for `COc1ccccc1CN(Cc1ccco1)S(=O)(=O)c1ccc(-n2cnnn2)c(OC)c1` here?
A: The value was 7.21%.

Q: How did the “hERG current change (%, negative = inhibition) at 10uM” value turn out when `COC(=O)c1ccc(-n2c(C)cc(C(=O)COC(=O)CC3Sc4ccccc4NC3=O)c2C)cc1` (stereo not drawn) was run?
A: The value was 28.5%.

Q: `CCOc1ccc(NC(=O)CCN2C(=O)CSc3ccccc32)cc1` was tested. Which “hERG current change (%, negative = inhibition) at 10uM” value did it give?
A: The value was -25.3%.

Q: With `O=C(Nc1ccc2ccccc2c1)NC1CCS(=O)(=O)C1` (stereo not drawn) as the molecule, how does the “hERG current change (%, negative = inhibition) at 10uM” value read?
A: The value was 6.88%.

Q: Which “hERG current change (%, negative = inhibition) at 10uM” value does the source give for `CN(C)CCCN(CCCNC(=O)/C=N/O)Cc1ccccc1` here?
A: The value was 1.31%.

Q: For `COc1ccc(Nc2nnc(-c3ccc(C(=O)NCCO)cc3)c3ccccc23)cc1`, which “hERG current change (%, negative = inhibition) at 10uM” value is on record?
A: The value was -4.6%.

Q: With `CC(=O)Nc1sc(-c2ccccc2)nc1-c1ccccc1` as the molecule, how does the “hERG current change (%, negative = inhibition) at 10uM” value read?
A: Its value is 14%.

Q: With `CCc1cc(=O)oc2c(C)c(OCC(=O)N3CC[C@@]4(O)CCCC[C@H]4C3)ccc12` as the molecule, how does the “hERG current change (%, negative = inhibition) at 10uM” value read?
A: The value was -14.6%.

Q: `O=S(=O)(c1cc(Cl)ccc1Br)N1CCCCC1` was tested. Which “hERG current change (%, negative = inhibition) at 10uM” value did it give?
A: Its value is -22.9%.

Q: For `CCCCCN1C=CC=C/C1=C\C=C(C#N)C#N`, which “hERG current change (%, negative = inhibition) at 10uM” value is on record?
A: Its value is -70.9%.

Q: With `COc1ccc(C(=O)C[n+]2cc(-c3ccc(OC)cc3)n3c2CCCC3)cc1.[Br-]` as the molecule, how does the “hERG current change (%, negative = inhibition) at 10uM” value read?
A: The value was -10.1%.

Q: `COC/C=C/C1=CC2=CC(=O)C(C)(OC(=O)c3cnc4ccccc4n3)C(=O)C2=CN1CCOC` (stereo not drawn) was tested. Which “hERG current change (%, negative = inhibition) at 10uM” value did it give?
A: The value was 13.3%.

Q: `CC1CC(C)CN(CCCNC(=O)C2CCN(c3ncnc4c3sc3cccc(F)c34)CC2)C1` (stereo not drawn) was tested. Which “hERG current change (%, negative = inhibition) at 10uM” value did it give?
A: Its value is -65.8%.

Q: For `CCOC(=O)c1c(NC(=O)C[n+]2ccc(Cc3ccccc3)cc2)sc(C)c1C.[Cl-]`, which “hERG current change (%, negative = inhibition) at 10uM” value is on record?
A: Its value is -43.5%.

Q: How did the “hERG current change (%, negative = inhibition) at 10uM” value turn out when `CCN(C(=O)COC(=O)c1ccc2[nH]c3c(c2c1)CCCC3)C1CCS(=O)(=O)C1` (stereo not drawn) was run?
A: The value was -8.35%.

Q: Which “hERG current change (%, negative = inhibition) at 10uM” value does the source give for `CC1COc2c(N3CCN(C)CC3)c(F)cc3c(=O)c(C(=O)O)cn1c23` (stereo not drawn) here?
A: Its value is 18.2%.

Q: `Cc1ccccc1NS(=O)(=O)c1ccc2c3c(cccc13)C(=O)N2C` was tested. Which “hERG current change (%, negative = inhibition) at 10uM” value did it give?
A: Its value is -4.02%.

Q: For `CCCCn1c(=NC(C)=O)c(C#N)cc2c(=O)n3cccc(C)c3nc21`, which “hERG current change (%, negative = inhibition) at 10uM” value is on record?
A: Its value is -31%.

Q: Which “hERG current change (%, negative = inhibition) at 10uM” value does the source give for `Cc1ccccc1N1CCN(C(=O)c2ccccc2NC(=O)c2ccccc2C(=O)O)CC1` here?
A: The value was 6.78%.

Q: For `CCn1c(SCC(=O)NC2CC2)nnc1-c1ccc(OC)cc1`, which “hERG current change (%, negative = inhibition) at 10uM” value is on record?
A: The value was 17.4%.

Q: Which “hERG current change (%, negative = inhibition) at 10uM” value does the source give for `CCN1CCN(c2nc(-c3cccnc3)nc3ccccc23)CC1.Cl` here?
A: The value was -55.4%.

Q: `Cn1ccnc1SCCNC(=O)CCc1nnc(CCc2ccccc2)o1` was tested. Which “hERG current change (%, negative = inhibition) at 10uM” value did it give?
A: Its value is -10.2%.
